{"source": "ChEMBL document CHEMBL3988442", "about": "“University of Dundee, Small-Polar-MMV Screening Library” (2021)", "note": "Screen size: about 48,000 compounds; about 13,000 (27%) showed an effect of 50% or more. The list shows a part of the results."}
{"system": "Wolbachia pipientis", "experiment": "Anti-Wolbachia Cell-Based Screen", "assay_type": "functional", "design": "scale not given: in the data most compounds retested in dose-response had high values", "settings": "5 µM", "units": {"Percent Effect": "%"}}
{"smiles": "O=C(CCc1nccs1)N1CCC(C(=O)O)(c2ccccc2)CC1", "Percent Effect": 4.146}
{"smiles": "Cc1nc(C)c(CC(=O)N2C[C@@H]3CC[C@H](C2)N(CC2CCC2)C3)c(=O)[nH]1", "Percent Effect": -4.383}
{"smiles": "Cc1ncsc1CN1C[C@@H](OCc2ccccn2)[C@H]2OCCC[C@H]21.O=C(O)C(F)(F)F.O=C(O)C(F)(F)F.O=C(O)C(F)(F)F", "Percent Effect": -3.232}
{"smiles": "c1ccc(COC[C@H]2CC[C@H]3[C@H](CCN3Cc3ccco3)O2)nc1", "Percent Effect": 102.6}
{"smiles": "Cc1cc(C)c(CNCC(O)c2ccc(F)c(F)c2)c(C)c1.Cl", "note": "(configuration not stated)", "Percent Effect": 6.678}
{"smiles": "NC(=O)CC1CC2(CCNCC2)c2cc(F)ccc21.O=C(O)C(F)(F)F", "note": "(configuration not stated)", "Percent Effect": 111.2}
{"smiles": "CN1CCC(N2CCOC3(CCCC3)C2)C1=O", "note": "(configuration not stated)", "Percent Effect": 17.36}
{"smiles": "O=C1[C@H]2CN(Cc3ccoc3)C[C@@H]2CCN1Cc1cccnc1", "Percent Effect": -2.353}
{"smiles": "O=C1CO[C@@H]2CN(C3CCOCC3)C[C@H]2N1Cc1ccncc1", "Percent Effect": 117.1}
{"smiles": "O=C(c1ccoc1)N1CCO[C@@H]2CNC[C@@H]21", "Percent Effect": 113.2}
{"smiles": "O=C(C[C@@H]1COC[C@H]2CN(Cc3cccnc3)C[C@@H]12)NCC1CC1.O=C(O)C(F)(F)F.O=C(O)C(F)(F)F", "Percent Effect": 115.9}
{"smiles": "CC(C)c1nc(CC(=O)N2CCN(C)CC2c2ccccc2)cs1", "note": "(configuration not stated)", "Percent Effect": 13.34}
{"smiles": "CCn1ncc(CN2CCCC(C(=O)c3ccc(Cl)cc3)C2)c1C", "note": "(configuration not stated)", "Percent Effect": -8.229}
{"smiles": "CC(=O)N1CCCC2(CN(Cc3ccncc3)CCO2)C1", "note": "(configuration not stated)", "Percent Effect": -7.212}
{"smiles": "O=C(O)C(F)(F)F.c1cnc(NC[C@@H]2CCC[C@@H]3CN(Cc4csnn4)C[C@@H]32)nc1", "Percent Effect": 17.75}
{"smiles": "CC(C)COc1ccc(C2SCC(=O)Nc3c2c(=O)[nH]n3C(C)C)cc1", "note": "(configuration not stated)", "Percent Effect": 105.8}
{"smiles": "COc1ccc(F)cc1C(=O)C1CCCN(Cc2cnc(C)s2)C1", "note": "(configuration not stated)", "Percent Effect": -11.09}
{"smiles": "N#Cc1ccc(NC2CCN(c3ncccn3)CC2)cc1C(F)(F)F", "Percent Effect": -29.96}
{"smiles": "Cc1noc(C)c1CN1C(=O)[C@H]2CC[C@@H]1CN(Cc1cscn1)C2", "Percent Effect": -52.5}
{"smiles": "CNS(=O)(=O)CC(=O)NC(C)Cc1cccc(Cl)c1", "note": "(configuration not stated)", "Percent Effect": -8.41}
{"smiles": "COc1cccc2c(=O)n(C3CCCNC3)cnc12", "note": "(configuration not stated)", "Percent Effect": -0.6392}
{"smiles": "Cc1nc(NCc2ccco2)nc2c1COCC21CCNC1.O=C(O)C(F)(F)F", "note": "(configuration not stated)", "Percent Effect": -14.58}
{"smiles": "COCc1cn(C[C@H]2C[C@@H]3CCN2C[C@@H]3C(=O)N2CCOCC2)nn1", "Percent Effect": -6.421}
{"smiles": "O=C(O)C(F)(F)F.c1coc(CNc2ncc3c(n2)C2(CCNC2)COC3)c1", "note": "(configuration not stated)", "Percent Effect": -4.361}
{"smiles": "CCn1cncc1Cn1ncc2ccccc2c1=O", "Percent Effect": 88.95}
{"smiles": "O=C(c1c[nH]c(=O)c(Cl)c1)N1C[C@@H]2CC[C@H](C1)N(CC1CCC1)C2", "Percent Effect": 97.45}
{"smiles": "CCCc1nc(N2CCCN3CCC[C@H]3C2)c2cnn(C)c2n1", "Percent Effect": 64.99}
{"smiles": "NCC1(c2cccc(F)c2)CCOCC1", "Percent Effect": -10.48}
{"smiles": "CC(C)CN1C(=O)CO[C@@H]2CNC[C@H]21", "Percent Effect": -9.19}
{"smiles": "COCCN1CCN(Cc2ccco2)Cc2ccc(C)nc21.O=C(O)C(F)(F)F.O=C(O)C(F)(F)F", "Percent Effect": -4.487}
{"smiles": "O=C1O[C@@H]2CN(Cc3ccsc3)C[C@@H]2N1Cc1ccccn1", "Percent Effect": -2.572}
{"smiles": "COc1cc(C2SCC(=O)Nc3ccsc32)cc(OC)c1O", "note": "(configuration not stated)", "Percent Effect": -0.1259}
{"smiles": "COCCN1CCN(Cc2ccncc2)[C@H]2CS(=O)(=O)C[C@H]21", "Percent Effect": 0.5994}
{"smiles": "COc1cccc(CC(C)NC(=O)NCCc2cccnc2)c1", "note": "(configuration not stated)", "Percent Effect": -9.147}
{"smiles": "Cc1cccc(CO[C@@H]2CC[C@H]3[C@H]2OCCN3Cc2ccsc2)n1.O=C(O)C(F)(F)F.O=C(O)C(F)(F)F", "Percent Effect": -22.6}
{"smiles": "Cn1cc(N2CC[C@@H]3CN(Cc4ccncc4)C[C@H]3C2=O)cn1.O=C(O)C(F)(F)F.O=C(O)C(F)(F)F", "Percent Effect": -47.34}
{"smiles": "CC[C@H](C)[C@@H](CO)NC(C)Cc1ccc(Cl)cc1", "note": "(some centres not stated)", "Percent Effect": 125.5}
{"smiles": "O=C(O)C(F)(F)F.O=C(O)C(F)(F)F.O=C1CC[C@@H]2[C@@H](CCN2Cc2ccncc2)N1c1ccccc1", "Percent Effect": -23.66}
{"smiles": "COCCCN1CCCCC12CC(=O)N(Cc1ccccn1)C2", "note": "(configuration not stated)", "Percent Effect": -0.9294}
{"smiles": "CN(C)CCN1CCCC12CCN(C(=O)c1ccncc1)CC2.O=C(O)C(F)(F)F.O=C(O)C(F)(F)F", "Percent Effect": 105}
{"smiles": "CC(C)NC(=O)[C@H]1C[C@@H]2[C@@H](C1)OCCN2Cc1ccncc1", "Percent Effect": -4.174}
{"smiles": "CNC(=O)C1CCC2(CCNCC2)C1.O=C(O)C(F)(F)F", "note": "(configuration not stated)", "Percent Effect": 1.559}
{"smiles": "Cc1ccc(-c2noc(CC[C@@H]3CCCN4CCCC[C@H]34)n2)nn1", "Percent Effect": -24.46}
{"smiles": "Cc1noc(C)c1CN1CCCC2(C1)CN(c1nccs1)CCO2.O=C(O)C(F)(F)F", "note": "(configuration not stated)", "Percent Effect": -6.248}
{"smiles": "CN(C)CCNC(=O)[C@H]1C[C@H]2CN(c3ncccn3)C[C@H]2N1C.O=C(O)C(F)(F)F.O=C(O)C(F)(F)F.O=C(O)C(F)(F)F", "Percent Effect": -2.268}
{"smiles": "CNC(=O)[C@H]1C[C@@H]2CN(C(=O)c3ccc(C)nc3)C[C@@H]2N1C(C)C.O=C(O)C(F)(F)F.O=C(O)C(F)(F)F", "Percent Effect": 4.326}
{"smiles": "CCN1CCN(C(=O)c2cn(Cc3ccccc3)c3ncccc23)CC1", "Percent Effect": 118.7}
{"smiles": "COCC1CC2(CCN(c3ccccn3)CC2)CN1C(C)C.O=C(O)C(F)(F)F.O=C(O)C(F)(F)F", "note": "(configuration not stated)", "Percent Effect": 104.7}
{"smiles": "O=C(C[C@H]1[C@H]2CN(Cc3ccncc3)C[C@@H]12)N1CCCC1.O=C(O)C(F)(F)F.O=C(O)C(F)(F)F", "Percent Effect": 16.46}
{"smiles": "CC(C)NC(=O)C1CCC2(CCNCC2)C1", "note": "(configuration not stated)", "Percent Effect": -35.43}
{"smiles": "CNc1ncc(CN(C)c2ncnc3onc(C)c23)cn1", "Percent Effect": 70.58}
{"smiles": "COc1cc(CNC(C)Cn2cccn2)cc2c1OCCO2.Cl", "note": "(configuration not stated)", "Percent Effect": 99.62}
{"smiles": "Cc1noc(C)c1CN1C[C@@H](OCC(=O)N(C)C)[C@H]2OCCC[C@H]21", "Percent Effect": -2.894}
{"smiles": "CC(C)N(C)Cc1cncc2c1CCN(C1CCOCC1)C2.Cl.Cl.Cl", "Percent Effect": 97.34}
{"smiles": "Cc1nnc([C@@H]2CC[C@@H]3[C@@H](CCN3Cc3ccccn3)O2)o1.O=C(O)C(F)(F)F.O=C(O)C(F)(F)F", "Percent Effect": -6.583}
{"smiles": "Cc1nc(CN2CCCC3(CCN(c4cccnc4)C3=O)C2)cs1.O=C(O)C(F)(F)F.O=C(O)C(F)(F)F", "note": "(configuration not stated)", "Percent Effect": -13.68}
{"smiles": "CC(C)(C)n1cc(C(=O)NCCN2CCOCC2)c2cccnc21", "Percent Effect": 135}
